# Assay results as given in PubChem BioAssay (NCI).
# About 83,000 compounds went through this panel and 20% of them were active in at least one assay; those are over-represented in the sample as a whole.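 Negative percent growth values reflect cell death: -40 means 40% of the cells present at the start died, and -100 means all died.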 Unmarked numbers belong to inactive results. Calls of active or inactive are those of the source. How the source made its calls: active means growth percent below 10; inactive means the rest.
# Test system: HL-60(TB) leukemia
# Test: NCI-60 one-dose screen, 48 h (100 = growth as untreated, 0 = no growth, -100 = all killed)
# Conditions: 10 µM unless noted
row,SMILES,growth
1,O=C1NN(C(=O)c2ccc(O)cc2)C(c2ccccc2)=N/C1=C\c1cn(-c2ccccc2)nc1-c1ccccc1,85.7%
2,N=C(N)c1ccc(-c2cc(Cl)cc(Cl)c2)cn1,98.1%
3,COc1cccc(/C=C2\COc3ccc(O)c(O)c3C2=O)c1OC,-24.4% (active)
4,O=C1/C(=C/N2N=C(c3ccc(Cl)cc3)CC2c2ccccc2O)SC(=S)N1c1cccc(C(F)(F)F)c1 (stereo not given),52.2%
5,O=C(O)COc1ccccc1F,104%
6,CC1CN=C(c2cccc(-c3ccc(-c4ccccc4)o3)c2)N1 (stereo not given),-46.1% (active)
7,COc1cc(/C=C/C(=O)CC(=O)/C=C/c2ccc(OC(=O)C3C4CC5CC(C4)CC3C5)c(OC)c2)ccc1OC(=O)C1C2CC3CC(C2)CC1C3 (stereo not given),94%
8,CC(=O)c1cc2c(N)c(C(=O)Nc3cccc4ccccc34)sc2nc1C,-10.7% (active)
9,CCN(CC)c1ccc(/C=C/C=C2\NC(=O)NC2=O)cc1,50.8%
10,O=C(N/N=C/c1ccccc1Cl)C(=O)Nc1cccc(C(F)(F)F)c1,106%
11,N#C/C(=C\c1ccc(-c2cccc(C(F)(F)F)c2)o1)c1ccccc1,96.2%
12,COc1ccc(Nc2ncccc2NC(=O)c2cn(Cc3cccc(Oc4ccccc4)c3)nn2)cc1,95.9%
13,CCC(c1cccc(Br)c1)C(C(=O)O)c1ccc(OC)cc1 (stereo not given),96.2%
14,O=C(NCc1ccc(F)cc1)C1CN(c2ccc(Cl)cc2)N(c2ccc(Cl)cc2)C1=O (stereo not given),43.6%
15,N#C/C(C(=O)c1ccccc1)=C1/C(=O)Nc2ccc(Br)cc21,146%
16,CNC(=O)c1cc(Oc2ccc(NC(=O)c3nc(S(C)(=O)=O)n(C)c3-c3ccc(F)cc3)cc2)ccn1,69.8%
17,CCOC(=O)C(COS(C)(=O)=O)(COS(C)(=O)=O)C(=O)OCC,104%
18,CCOC1(OCC)OC(c2ccccc2)=C(C#N)C(/C=C\c2ccccc2)C1(OCC)OCC (stereo not given),80.1%
19,CCCn1c(=S)sc2c(Cl)nc(C)nc21,130%
20,CCCN1CCN(c2ccc3nc(-c4ccc5nc(-c6ccc(OCC)c(OCC)c6)[nH]c5c4)[nH]c3c2)CC1,-23.1% (active)

row,SMILES,growth
1,COc1ccccc1Nc1cc(O)c2c(=O)cc(-c3ccccc3)oc2c1,-6.07% (active)
2,COc1cc(C2CC(c3ccc(C)cc3)=NN2C=O)ccc1OCCN(C)C (stereo not given),95.3%
3,CC(C)(C)NC/C(=C\c1ccccc1)C(=O)c1ccccc1,1.97% (active)
4,C[C@]12CC[C@@H]3c4ccc(O)c([N+](=O)[O-])c4CC[C@H]3[C@@H]1CC[C@@H]2NS(=O)(=O)c1cccc(Br)c1,-5.66% (active)
5,CNC(=O)c1cc(Oc2ccc(NC(=O)Nc3cc(C(C)(C)C)nn3-c3ccc4ncccc4c3)c(F)c2)ccn1,-43.2% (active)
6,CCOC(=O)c1cnc2ccc(Cl)cc2c1NCCCN(C)C,-18.6% (active)
7,CC(C)OCC1CO1 (stereo not given),103%
8,CNC1=C([N+](=O)[O-])C(c2ccc(OC)cc2)C(C#N)=C(c2cccs2)O1 (stereo not given),99.5%
9,CCOC(=O)c1nnn(-c2no[n+]([O-])c2-c2ccc(OC)cc2)c1COc1cccc2cccnc12,-18.3% (active)
10,Cc1cc(N)c2cc(NC(=O)/C=C\c3ccccc3Cl)ccc2n1,-29.3% (active)
11,O=C1CC(c2ccccc2)Cc2nc3ccc(Br)cc3cc21 (stereo not given),-28.4% (active)
12,COc1cccc(CCC(=O)c2cc3c(N)c(C(=O)Nc4ccccc4)sc3nc2C)c1,6.59% (active)
13,C[C@]12CCc3nc(Nc4ccc(O)cc4)sc3C1=CC[C@@H]1[C@@H]2CC[C@]2(C)/C(=N/NC(N)=S)CC[C@@H]12,-4.61% (active)
14,COc1ccc(-c2nn(-c3cccc(NC(=O)c4cc(C(F)(F)F)cc(C(F)(F)F)c4)c3)cc2-c2ccncc2)cc1Cl,88.9%
15,O=C(/C(=C/c1ccccc1)CN1CCCCC1)c1ccccc1,-16.4% (active)
16,COc1ccc(C(=O)C2C(C#N)C(C#N)C3C=Cc4ccccc4N32)cc1 (stereo not given),-7.91% (active)
17,CC(=O)c1nc2ccccc2n1CCNC(N)=O,80.5%
18,CCCCOc1nc2cc(Cl)ccc2cc1/C=C/c1cc(/C=C/c2cc3ccc(Cl)cc3nc2OCCCC)n(-c2ccccc2)n1,77.8%
19,O=C(C1CCC1)N1N=C(c2ccc(-n3ccc(C(F)(F)F)n3)cc2)CC1c1ccc[nH]1 (stereo not given),97.8%
20,COC(=O)c1cc(Nc2ccc(O)c3c2C(=O)c2c([N+](=O)[O-])ccc(O)c2C3=O)cc(C(=O)OC)c1,62.3%
